# How the values were obtained:
# Assay in all cases: DAPPL (digital affinity profiling via proximity ligation, sequencing); 10 mM Tris-HCl pH 7.5, 50 mM NaCl, 1 mM DTT, 4% glycerol, room temperature, 30 min; GST-TFs on glutathione beads, 16-mer random dsDNA library, 0.1% formaldehyde crosslink after washing; high values mean tight binding
# [1] = target: T1, FEV (Homo sapiens, UniProt Q99581 1-238); details: protein: recombinant; tags: N-terminal GST; dsDNA, one strand shown
# T1 sequence: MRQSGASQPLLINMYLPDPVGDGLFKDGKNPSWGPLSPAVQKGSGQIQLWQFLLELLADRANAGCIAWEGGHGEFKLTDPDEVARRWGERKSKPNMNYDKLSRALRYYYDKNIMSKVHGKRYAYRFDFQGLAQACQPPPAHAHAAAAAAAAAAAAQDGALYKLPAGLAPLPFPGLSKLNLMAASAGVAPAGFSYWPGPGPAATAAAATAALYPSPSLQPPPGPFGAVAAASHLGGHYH
# Procedure, shortened: (§1)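 In yeast, human transcription factors were expressed with a GST fusion, then pulled down on glutathione beads and given DNA barcodes. Pooled with a tag-only sample, they were exposed to 200 nmole of a 16-mer random double-stranded DNA library (Tris/NaCl/DTT/glycerol buffer, room temperature, 30 min), washed, crosslinked with 0.1% formaldehyde, proximity-ligated using BsaI/T4 ligase for 1 h at 37 °C, PCR-amplified and read on an Illumina NextSeq500. Each hexamer's frequency of reads for a factor, divided by the matching frequency for the tag-only sample, gives the binding signal.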
# [2] = target: ETV5 (Homo sapiens, UniProt P41161 1-510); details: protein: recombinant; tags: N-terminal GST; dsDNA, one strand shown
# Procedure, shortened: as §1
# [3] = target: HSF1 (Homo sapiens, UniProt Q00613 1-529); details: protein: recombinant; tags: N-terminal GST; chain copies: 3; dsDNA, one strand shown
# Procedure, shortened: as §1
# [4] = target: T2, SPIC (Homo sapiens, UniProt Q8N5J4 1-248); details: protein: recombinant; tags: N-terminal GST; dsDNA, one strand shown
# T2 sequence: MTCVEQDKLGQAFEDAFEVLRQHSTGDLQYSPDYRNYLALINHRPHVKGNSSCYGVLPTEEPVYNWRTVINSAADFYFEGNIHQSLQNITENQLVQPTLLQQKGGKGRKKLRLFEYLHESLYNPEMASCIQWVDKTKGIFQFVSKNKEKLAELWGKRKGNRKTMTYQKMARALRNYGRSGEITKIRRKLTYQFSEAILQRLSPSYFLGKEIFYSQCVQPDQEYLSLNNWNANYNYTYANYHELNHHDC
# Procedure, shortened: as §1
# [5] = target: ELF4 (Homo sapiens, UniProt Q99607 1-663); details: protein: recombinant; tags: N-terminal GST; dsDNA, one strand shown
# Procedure, shortened: as §1
# [6] = target: T3, ELK4 (Homo sapiens, UniProt P28324-2 1-405); details: protein: recombinant; tags: N-terminal GST; dsDNA, one strand shown
# T3 sequence: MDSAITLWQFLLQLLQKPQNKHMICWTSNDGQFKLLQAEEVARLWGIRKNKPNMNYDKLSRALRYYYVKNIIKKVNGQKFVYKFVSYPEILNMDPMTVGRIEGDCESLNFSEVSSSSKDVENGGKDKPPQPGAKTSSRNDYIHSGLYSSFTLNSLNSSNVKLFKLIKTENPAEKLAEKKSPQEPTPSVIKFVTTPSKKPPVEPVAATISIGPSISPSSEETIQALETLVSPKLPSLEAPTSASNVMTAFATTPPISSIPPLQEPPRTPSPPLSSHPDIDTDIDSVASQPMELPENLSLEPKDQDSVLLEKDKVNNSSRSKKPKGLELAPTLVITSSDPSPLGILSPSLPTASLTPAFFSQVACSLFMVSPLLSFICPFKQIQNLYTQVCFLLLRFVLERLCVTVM
# Procedure, shortened: as §1
# [7] = target: T4, ETV2 (Homo sapiens, UniProt O00321 1-342); details: protein: recombinant; tags: N-terminal GST; dsDNA, one strand shown
# T4 sequence: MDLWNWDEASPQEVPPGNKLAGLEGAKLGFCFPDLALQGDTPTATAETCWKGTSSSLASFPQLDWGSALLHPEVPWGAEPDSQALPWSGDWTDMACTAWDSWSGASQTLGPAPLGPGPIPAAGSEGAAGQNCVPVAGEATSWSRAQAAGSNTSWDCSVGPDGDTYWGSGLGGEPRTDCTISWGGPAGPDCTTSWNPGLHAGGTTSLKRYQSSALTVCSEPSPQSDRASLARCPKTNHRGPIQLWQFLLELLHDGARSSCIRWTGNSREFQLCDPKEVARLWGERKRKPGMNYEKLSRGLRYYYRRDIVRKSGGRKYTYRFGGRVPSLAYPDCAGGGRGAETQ
# Procedure, shortened: as §1
# [8] = target: T5, ELF3 (Homo sapiens, UniProt P78545 1-371); details: protein: recombinant; tags: N-terminal GST; dsDNA, one strand shown
# T5 sequence: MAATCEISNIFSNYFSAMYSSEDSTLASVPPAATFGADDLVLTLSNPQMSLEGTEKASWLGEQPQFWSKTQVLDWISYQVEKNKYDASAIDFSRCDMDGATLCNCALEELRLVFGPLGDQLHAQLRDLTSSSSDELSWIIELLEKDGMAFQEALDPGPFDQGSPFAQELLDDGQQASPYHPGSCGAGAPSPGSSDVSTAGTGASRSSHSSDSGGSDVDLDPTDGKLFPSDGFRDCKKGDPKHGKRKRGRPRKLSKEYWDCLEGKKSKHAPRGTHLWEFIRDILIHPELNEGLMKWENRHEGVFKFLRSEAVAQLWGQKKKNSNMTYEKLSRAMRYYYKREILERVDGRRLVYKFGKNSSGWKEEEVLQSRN
# Procedure, shortened: as §1
# [9] = target: CRX (Homo sapiens, UniProt O43186 1-299); details: protein: recombinant; tags: N-terminal GST; dsDNA, one strand shown
# Procedure, shortened: as §1
# HSF1, sequence (Q00613 whole entry): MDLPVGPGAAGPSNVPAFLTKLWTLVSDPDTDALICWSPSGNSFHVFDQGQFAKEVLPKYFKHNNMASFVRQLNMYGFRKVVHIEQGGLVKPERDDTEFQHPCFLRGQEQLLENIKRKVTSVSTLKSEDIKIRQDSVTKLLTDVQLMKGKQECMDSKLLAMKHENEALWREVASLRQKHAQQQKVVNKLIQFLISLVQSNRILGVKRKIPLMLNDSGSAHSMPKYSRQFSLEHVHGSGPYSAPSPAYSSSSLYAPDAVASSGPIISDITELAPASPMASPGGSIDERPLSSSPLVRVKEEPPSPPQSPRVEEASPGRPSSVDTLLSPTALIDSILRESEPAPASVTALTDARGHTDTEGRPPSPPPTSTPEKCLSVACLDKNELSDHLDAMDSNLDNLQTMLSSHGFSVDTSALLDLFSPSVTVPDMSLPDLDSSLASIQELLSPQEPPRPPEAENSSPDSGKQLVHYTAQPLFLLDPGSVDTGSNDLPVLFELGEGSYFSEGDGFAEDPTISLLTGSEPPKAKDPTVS
# CRX, sequence (O43186 whole entry): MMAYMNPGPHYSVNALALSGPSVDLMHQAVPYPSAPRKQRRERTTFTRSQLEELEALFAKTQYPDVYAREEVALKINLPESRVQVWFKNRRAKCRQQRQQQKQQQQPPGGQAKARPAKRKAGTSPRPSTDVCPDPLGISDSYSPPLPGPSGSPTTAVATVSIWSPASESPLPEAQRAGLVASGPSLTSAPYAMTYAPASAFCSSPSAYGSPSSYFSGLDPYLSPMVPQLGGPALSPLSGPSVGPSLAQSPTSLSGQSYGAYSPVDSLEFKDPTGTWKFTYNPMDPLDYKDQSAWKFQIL
# ELF4, sequence (Q99607 whole entry): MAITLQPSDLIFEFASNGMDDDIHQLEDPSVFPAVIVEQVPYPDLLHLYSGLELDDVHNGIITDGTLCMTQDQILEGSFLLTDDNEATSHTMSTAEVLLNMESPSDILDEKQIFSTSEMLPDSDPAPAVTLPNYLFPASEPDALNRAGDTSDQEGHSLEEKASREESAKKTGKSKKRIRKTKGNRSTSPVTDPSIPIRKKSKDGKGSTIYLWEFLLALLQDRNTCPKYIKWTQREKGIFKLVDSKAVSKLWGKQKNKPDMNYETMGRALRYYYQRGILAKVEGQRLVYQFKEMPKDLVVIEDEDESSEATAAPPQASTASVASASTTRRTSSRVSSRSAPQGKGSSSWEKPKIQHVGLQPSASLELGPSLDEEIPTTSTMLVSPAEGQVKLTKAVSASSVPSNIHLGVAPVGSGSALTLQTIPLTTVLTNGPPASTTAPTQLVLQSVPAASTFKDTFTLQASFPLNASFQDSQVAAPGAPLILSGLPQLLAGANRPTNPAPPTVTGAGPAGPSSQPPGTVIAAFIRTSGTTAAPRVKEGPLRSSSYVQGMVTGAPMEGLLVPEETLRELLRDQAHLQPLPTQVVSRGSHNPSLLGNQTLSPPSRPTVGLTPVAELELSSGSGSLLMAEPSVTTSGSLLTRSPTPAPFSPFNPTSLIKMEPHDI
# ETV5, sequence (P41161 whole entry): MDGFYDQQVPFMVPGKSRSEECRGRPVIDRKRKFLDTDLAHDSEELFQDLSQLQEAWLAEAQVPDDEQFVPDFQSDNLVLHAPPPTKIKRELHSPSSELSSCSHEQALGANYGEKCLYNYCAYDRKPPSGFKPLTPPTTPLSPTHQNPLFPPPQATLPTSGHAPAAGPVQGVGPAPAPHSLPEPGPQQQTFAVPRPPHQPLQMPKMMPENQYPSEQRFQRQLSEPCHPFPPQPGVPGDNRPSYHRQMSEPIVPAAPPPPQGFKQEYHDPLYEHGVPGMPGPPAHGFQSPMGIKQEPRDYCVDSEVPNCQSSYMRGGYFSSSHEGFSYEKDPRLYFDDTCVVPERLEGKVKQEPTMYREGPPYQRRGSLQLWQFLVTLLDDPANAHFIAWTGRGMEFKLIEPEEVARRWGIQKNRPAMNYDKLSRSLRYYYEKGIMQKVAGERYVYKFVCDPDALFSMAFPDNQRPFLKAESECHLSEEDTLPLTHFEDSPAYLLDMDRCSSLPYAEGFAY
sequence,measurement,setting,value
AATTTG,binding signal,[1],"1.39 fold enrichment (6-mer frequency, TF over GST control)"
same,binding signal,[2],"1.25 fold enrichment (6-mer frequency, TF over GST control)"
same,binding signal,[3],"1.26 fold enrichment (6-mer frequency, TF over GST control)"
same,binding signal,[4],"1.41 fold enrichment (6-mer frequency, TF over GST control)"
same,binding signal,[5],"1.26 fold enrichment (6-mer frequency, TF over GST control)"
same,binding signal,[6],"1.34 fold enrichment (6-mer frequency, TF over GST control)"
same,binding signal,[7],"1.16 fold enrichment (6-mer frequency, TF over GST control)"
same,binding signal,[8],"1.32 fold enrichment (6-mer frequency, TF over GST control)"
same,binding signal,[9],"1.33 fold enrichment (6-mer frequency, TF over GST control)"

# — publication PMC7862700, “An all-to-all approach to the identification of sequence-specific readers for epigenetic DNA modifications on cytosine”
